Assay [1] in a line: NCI Yeast Anticancer Drug Screen. Data for the rad50 strain (AID 155).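 Note: 0% = growth of vehicle-only cultures of the same strain.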 The note with it: S. cerevisiae rad50 strain growth inhibition, hits give high values. Summed up:
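A DNA repair-deficient yeast mutant serves as the test organism; compound-induced growth inhibition is calculated against vehicle-treated cells.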

The nature of assay [2]: NCI Yeast Anticancer Drug Screen. Data for the mec2-1 strain (AID 157). The note with it: S. cerevisiae mec2-1 strain, hits give high values. The method, boiled down:
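Growth inhibition is read against vehicle-treated controls after compound exposure of the mec2-1 yeast strain, which is defective in DNA damage repair or cell cycle control.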

Assay [3] is described as follows: NCI Yeast Anticancer Drug Screen. Data for the sgs1 mgt1 strain (AID 161).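 Note: 0% = growth of cultures given vehicle only.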 Conditions: S. cerevisiae sgs1 mgt1 strain, hits give high values. Summed up:
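This yeast growth screen uses a strain with defined DNA-repair lesions; compound-treated growth is compared with vehicle-treated growth.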

A short description of assay [4]: NCI Yeast Anticancer Drug Screen. Data for the cln2 rad14 strain (AID 165).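 Note: 0% = growth equal to vehicle treated cultures.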 The note with it: S. cerevisiae cln2 rad14 strain, hits give high values. Summed up: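 Growth inhibition, relative to vehicle-treated controls, is the read-out. The test organism is a yeast strain with defined genetic alterations, cln2 rad14.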
Assay [5] can be described thus: NCI Yeast Anticancer Drug Screen. Data for the bub3 strain (AID 167). Conditions: S. cerevisiae bub3 mutant strain, hits give high values. Summed up:
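Inhibition values come from growth of compound-treated mutant yeast normalised to vehicle-treated controls.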

Assay [6] in a line: NCI Yeast Anticancer Drug Screen. Data for the mlh1 rad18 strain (AID 175). Conditions: S. cerevisiae mlh1 rad18 strain growth inhibition, hits give high values. Summed up:
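Cells of a genetically altered yeast strain, deficient in DNA damage repair, were treated with compound. Their growth was then compared with that of vehicle-treated cultures to give inhibition.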

Setting [7] is: at 5.0 µM (retest, dose inferred, filed as 0.5).
Where [8] appears, read: at 50.0 µM (retest, dose inferred, filed as 5.0).

The results in this text go back to PubChem BioAssay (NCI).

About 79,000 compounds went through this panel and 15% of them were active in at least one assay; those are over-represented in the sample as a whole. Unmarked numbers belong to inactive results. Activity calls are given as the source filed them. Cut-off read from the data, not from the text of the source: active = growth inhibition above about 70%; inactive = the rest.

As for `CNC(=O)c1cc(NC(=O)c2ccc(C(=O)Nc3cc(C(=O)NC)cc(C4=NCCN4)c3)cc2)cc(C2=NCCN2)c1`, the growth inhibition in assay [1] (setting [7]) is 3%; in assay [1] (setting [8]) it was -3%; in assay [1] (at 50.0 µM), 98.8% (active); in assay [2] (setting [7]) it was 11%; in assay [2] (setting [8]) it was 1%; in assay [2] (at 50.0 µM), 99.6% (active). Besides, the growth inhibition in assay [3] (setting [7]) is -6%; in assay [3] (setting [8]), -3%; in assay [3] (at 50.0 µM), 99.3% (active); in assay [4] (setting [7]), 0%; in assay [4] (setting [8]), 8%; in assay [4] (at 50.0 µM) it was 92.8% (active). The growth inhibition in assay [5] (setting [7]) is 5%; in assay [5] (setting [8]) it was 1%; in assay [5] (at 50.0 µM), 98.7% (active); in assay [6] (setting [7]) it was 2%; in assay [6] (setting [8]), -19%; in assay [6] (at 50.0 µM), 98.6% (active).
For `O=C1C=CCCCC1(c1ccccc1)c1ccccc1`, the growth inhibition in assay [1] (setting [7]) is 2%; in assay [1] (setting [8]), 8%; in assay [1] (at 50.0 µM) it was 77.5% (active); in assay [2] (setting [7]), 0%; in assay [2] (setting [8]), 14%; in assay [2] (at 50.0 µM), 70.3% (active). For the same compound, the growth inhibition was 5% in assay [3] (setting [7]); 15% in assay [3] (setting [8]); 85.4% (active) in assay [3] (at 50.0 µM); 9% in assay [4] (setting [7]); 4% in assay [4] (setting [8]); 19.9% in assay [4] (at 50.0 µM). Also, the growth inhibition in assay [5] (setting [7]) was -3%; in assay [5] (setting [8]) it was -6%; in assay [5] (at 50.0 µM), 52.2%; in assay [6] (setting [7]) it was -3%; in assay [6] (setting [8]) it was 12%; in assay [6] (at 50.0 µM), 73.6% (active).
Take `NC(=O)CC1CCC(c2ccccc2)CC1` (stereo not given): the growth inhibition in assay [1] (setting [7]) is -1%; in assay [1] (setting [8]), -59%; in assay [1] (at 50.0 µM), 44%; in assay [2] (setting [7]) it was -6%; in assay [2] (setting [8]), -23%; in assay [2] (at 50.0 µM), 6.95%. Besides, the growth inhibition was -1% in assay [3] (setting [7]); -14% in assay [3] (setting [8]); 77.3% (active) in assay [3] (at 50.0 µM); 2% in assay [4] (setting [7]); -8% in assay [4] (setting [8]); -47.6% in assay [4] (at 50.0 µM). Also, the growth inhibition is -12% in assay [5] (setting [7]); -53% in assay [5] (setting [8]); 12.7% in assay [5] (at 50.0 µM); 0% in assay [6] (setting [7]); -31% in assay [6] (setting [8]); 41.8% in assay [6] (at 50.0 µM).
With `Cc1nn(C(=O)c2ccccc2O)c2c1C(c1ccc([N+](=O)[O-])cc1)SC(N)=N2` (stereo not given), the growth inhibition is 6% in assay [1] (setting [7]); 81% (active) in assay [1] (setting [8]); 35.5% in assay [1] (at 50.0 µM); -4% in assay [2] (setting [7]); 80% (active) in assay [2] (setting [8]); 47% in assay [2] (at 50.0 µM). In addition, the growth inhibition in assay [3] (setting [7]) is -1%; in assay [3] (setting [8]), 89% (active); in assay [3] (at 50.0 µM), 69.5%; in assay [4] (setting [7]), -8%; in assay [4] (setting [8]), 36%; in assay [4] (at 50.0 µM) it was 12.3%. In addition, the growth inhibition in assay [5] (setting [7]) was -8%; in assay [5] (setting [8]), 71% (active); in assay [5] (at 50.0 µM) it was 91.2% (active); in assay [6] (setting [7]) it was 10%; in assay [6] (setting [8]), 96% (active); in assay [6] (at 50.0 µM), 53.4%.
As to `O=Cc1cc2c(s1)C(=O)c1sccc1C2=O`, the growth inhibition in assay [1] (setting [7]) was 93% (active); in assay [1] (setting [8]), 99% (active); in assay [1] (at 50.0 µM) it was 88.8% (active); in assay [2] (setting [7]), 96% (active); in assay [2] (setting [8]), 99% (active); in assay [2] (at 50.0 µM), 91.8% (active). Further, the growth inhibition in assay [3] (setting [7]) is 84% (active); in assay [3] (setting [8]), 99% (active); in assay [3] (at 50.0 µM) it was 89% (active); in assay [4] (setting [7]), 52%; in assay [4] (setting [8]), 97% (active); in assay [4] (at 50.0 µM), 91.7% (active). Further, the growth inhibition in assay [5] (setting [7]) is 94% (active); in assay [5] (setting [8]) it was 99% (active); in assay [5] (at 50.0 µM), 90% (active); in assay [6] (setting [7]), 92% (active); in assay [6] (setting [8]), 99% (active); in assay [6] (at 50.0 µM), 90.3% (active).
As to `Cc1ccc(S(=O)(=O)NNC(C[N+](=O)[O-])c2ccccc2)cc1` (stereo not given), the growth inhibition was 69% in assay [1] (setting [7]); 99% (active) in assay [1] (setting [8]); 96.9% (active) in assay [1] (at 50.0 µM); 5% in assay [2] (setting [7]); 100% (active) in assay [2] (setting [8]); 44.4% in assay [2] (at 50.0 µM). Moreover, the growth inhibition in assay [3] (setting [7]) is 23%; in assay [3] (setting [8]) it was 99% (active); in assay [3] (at 50.0 µM), 96.2% (active); in assay [4] (setting [7]) it was 8%; in assay [4] (setting [8]), 74% (active); in assay [4] (at 50.0 µM), 70.7% (active). Moreover, the growth inhibition was 17% in assay [5] (setting [7]); 99% (active) in assay [5] (setting [8]); 92.7% (active) in assay [5] (at 50.0 µM); 36% in assay [6] (setting [7]); 99% (active) in assay [6] (setting [8]); 96% (active) in assay [6] (at 50.0 µM).
With `CC(=O)Oc1cc(Cl)ccc1Cc1ccc(Cl)cc1OC(C)=O`, the growth inhibition is 0% in assay [1] (setting [7]); 87% (active) in assay [1] (setting [8]); 94.5% (active) in assay [1] (at 50.0 µM); 1% in assay [2] (setting [7]); 78% (active) in assay [2] (setting [8]); 91.4% (active) in assay [2] (at 50.0 µM). Further, the growth inhibition is 0% in assay [3] (setting [7]); 76% (active) in assay [3] (setting [8]); 85.1% (active) in assay [3] (at 50.0 µM); 2% in assay [4] (setting [7]); 89% (active) in assay [4] (setting [8]); 90.7% (active) in assay [4] (at 50.0 µM). Further, the growth inhibition in assay [5] (setting [7]) was 2%; in assay [5] (setting [8]), 83% (active); in assay [5] (at 50.0 µM), 94.8% (active); in assay [6] (setting [7]), 1%; in assay [6] (setting [8]) it was 90% (active); in assay [6] (at 50.0 µM), 94.7% (active).
As to `CCOC(=O)C1=C(Nc2ccc(Cl)c(Cl)c2)OC/C1=N\NS(=O)(=O)c1ccc(C)cc1`, the growth inhibition in assay [1] (setting [7]) was 24%; in assay [1] (setting [8]), 24%; in assay [1] (at 50.0 µM), 17.6%; in assay [2] (setting [7]) it was 15%; in assay [2] (setting [8]) it was 15%; in assay [2] (at 50.0 µM), 51.9%. For the same compound, the growth inhibition in assay [3] (setting [7]) was 22%; in assay [3] (setting [8]), 22%; in assay [3] (at 50.0 µM), 80.3% (active); in assay [4] (setting [7]), 5%; in assay [4] (setting [8]), 5%; in assay [4] (at 50.0 µM) it was 51.6%. The growth inhibition in assay [5] (setting [7]) was 15%; in assay [5] (setting [8]), 15%; in assay [5] (at 50.0 µM) it was 63%; in assay [6] (setting [7]), 27%; in assay [6] (setting [8]), 27%; in assay [6] (at 50.0 µM), 64.2%.
Regarding `COc1ccc(C2=CC(=O)C=CC2=O)cc1`, the growth inhibition in assay [1] (setting [7]) is 19%; in assay [1] (setting [8]) it was 91% (active); in assay [1] (at 50.0 µM), 99% (active); in assay [2] (setting [7]), 3%; in assay [2] (setting [8]), 97% (active); in assay [2] (at 50.0 µM), 99.5% (active). The growth inhibition in assay [3] (setting [7]) was 14%; in assay [3] (setting [8]), 90% (active); in assay [3] (at 50.0 µM), 98.7% (active); in assay [4] (setting [7]), -5%; in assay [4] (setting [8]), 70% (active); in assay [4] (at 50.0 µM) it was 82.2% (active). Moreover, the growth inhibition in assay [5] (setting [7]) is 28%; in assay [5] (setting [8]) it was 99% (active); in assay [5] (at 50.0 µM) it was 99.5% (active); in assay [6] (setting [7]) it was 18%; in assay [6] (setting [8]), 89% (active); in assay [6] (at 50.0 µM) it was 99.2% (active).
As to `C(=C\c1cnnc2ccccc12)/c1cccnc1`, the growth inhibition in assay [1] (setting [7]) is 11%; in assay [1] (setting [8]) it was 45%; in assay [1] (at 50.0 µM), 20.8%; in assay [2] (setting [7]), 18%; in assay [2] (setting [8]), 37%; in assay [2] (at 50.0 µM), -10.8%. Besides, the growth inhibition was 11% in assay [3] (setting [7]); 35% in assay [3] (setting [8]); 2.15% in assay [3] (at 50.0 µM); 6% in assay [4] (setting [7]); 32% in assay [4] (setting [8]); 42.6% in assay [4] (at 50.0 µM). In addition, the growth inhibition in assay [5] (setting [7]) was 6%; in assay [5] (setting [8]) it was 22%; in assay [5] (at 50.0 µM) it was -13.2%; in assay [6] (setting [7]) it was 8%; in assay [6] (setting [8]) it was 36%; in assay [6] (at 50.0 µM), 13.7%.
